# From PubChem
# Rango-impB inh = Rango-importin beta binding inhibition | Q14974 | Rango CFP/YFP FRET sensor + importin beta, 45 min | Potency, µM (titrated, usually from 92.2 µM), without a hit: top-dose inhibition of complex formation | 0.031% of 340,000 active; calls by dose curve;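 further: 0% = DMSO wells and 100% = buffer wells lacking importin beta; nearly all actives have a fitted effect of over 15% in size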
#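 FRET biosensor (snurportin 1 IBB flanked by EYFP and cerulean), 50 nM, with compound 5 min, then 0.125 microM importin beta in PBS, 1 mM DTT, 0.02% Tween-20, 0.1% BSA. CFP/YFP ratio read after 45 min at room temperature; pre-read flags interference.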
# Nrf2 activator = Nrf2 pathway activation | AREc32 ARE-luciferase reporter (MCF7-derived line), luminescence, 24 h | AID 624171 | Potency, µM (doses to about 46.1 µM), for inactives: top-dose activation, most hits filed as activators | 0.31% of 410,000 active; further: % of control where 0% means no effect; nearly all actives have a fitted effect of over 65% in size
#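 Quantitative high-throughput format: AREc32 reporter cells, 1000 per well, received compound by pin transfer and were incubated 24 hr at 37 deg C, 5% CO2, before Steady-Glo luminescence detection.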
# Nrf2 inh = blocks Nrf2 signaling. 2.1% of 360,000 active. Potency, µM (top dose mostly 46 µM), for inactives: at the highest dose activity change, negative = inhibition, hits mostly inhibitors. AID 504444. A549 ARE-Fluc reporter, luciferase luminescence, 18-24 h; further: on the % scale 0 is the no-effect control and ±100 the full control effect; nearly all actives have a fitted effect of over 60% in size
#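 Two sequential reads on A549 ARE_Fluc cells exposed to compound for 18-24 h: a CellTiter-Fluor fluorescence read for viability, then a luciferase luminescence read for Nrf2/ARE activity.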
# Rango dissoc inh = inhibitors of RanGTP-induced Rango-importin beta complex dissociation | O95149+P62826 | Biochemical FRET Rango-importin beta, RanGTP-induced dissociation | Potency, µM (highest dose often 46.1 µM), inactives show at the top dose activity change, negative = inhibition | 0.071% of 340,000 active | AID 540253; calls by dose curve; further: % of control where 0% means no effect; nearly all actives have a fitted effect of over 45% in size
#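 Rango/importin beta premix (0.1/0.25 uM final), PBS + 1 mM DTT + 0.02% Tween-20 + 0.1% BSA; cpd 5 min RT; FRET pre-read; + RanGTP-RCC1 (0.6 uM Ran, 2 mM GTP, 0.2 uM RCC1); 45 min RT; FRET post-read, ex 430, em 486/530 nm.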
# A549 viability = A549 cytotoxicity, counter-screen for Nrf2 inhibitors; A549 ARE-Fluc cells, CellTiter-Fluor viability, 18-24 h; Potency, µM (highest dose often 46 µM), without a hit: at the top dose activity change, negative = cytotoxicity, actives largely listed as inhibitors; AID 504648; 0.16% of 390,000 active; further: on the % scale 0 is the no-effect control and ±100 the full control effect
#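 A549 ARE-Fluc cells in 5% FBS OPTI-MEM, 5000 cells/well, rested 2 h then exposed to compounds in concentration-response for 18-24 h at 37 °C. Viability by CellTiter-Fluor fluorescence (Ex 405/Em 525) after 30 min; luciferase luminescence (BugLite, 15 min, RT) read afterwards.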
# Starred values were filed as active, the others as inactive; ? = inconclusive; . = no result given. Rows were chosen to be rich in hits. Some 2.3% of all compounds tested hit in one or more screens of this group. Unless noted, the call rests on the fitted dose curve; in most records, active means well fitted curve in the direction sought with a large enough effect; inconclusive means small, poorly fitted or top-dose-only effect, or another doubt; inactive means no such curve, though single readings can be large; an effect the other way counts as inactive or inconclusive. Potency means the concentration at half of the fitted maximal effect.
SMILES,Rango-impB inh,Nrf2 activator,Nrf2 inh,Rango dissoc inh,A549 viability
O=C(Nc1cccc(C(F)(F)F)c1)Nc1nnc(N2CCCCCC2)s1,.,0%,-27%,.,-1%
Cc1nc2ccc(NC(=O)c3ccc(S(=O)(=O)N(C)C)cc3)cc2s1,-4%,0%,?,7%,1%
Cc1ccc(S(=O)(=O)N2CCCC2CNC(=O)C(=O)Nc2ccc(F)cc2)cc1 (centres undefined),?,2%,13µM*,17%,-8%
O=C(Nc1ccccc1)Nc1ccccn1,4%,?,.,3%,2%
COc1ccc(-c2noc(N3CCC(C(=O)N4CCN(c5ccccn5)CC4)CC3)n2)cc1,-2%,0%,18µM*,23%,-27%
Cc1cc(-c2cccs2)c2c(N)c(C(=O)c3ccc4c(c3)OCO4)sc2n1,?,2%,?,?,?
CCN(C(=O)Cn1c(C(=O)OC)cc2sc(Cl)cc21)c1cccc(C)c1,.,3%,13%,.,6%
COc1ccc(C2Nc3ccccc3C(=O)N2Cc2ccccn2)cc1COc1ccc(NC(C)=O)cc1 (centres undefined),.,.,?,.,-11%
Cc1ccc(-c2nnc(N3CCN(c4ccccn4)CC3)c3ccccc23)cc1,0%,0%,23µM*,-13%,?
CCOC(=O)c1c(S(=O)(=O)N2CCC(C(=O)NCc3ccccc3Cl)CC2)c(C)n(C)c1C,.,-1%,.,.,-8%
COc1ccc2cc(/C=C3\SC(=S)NC3=O)c(N3CCOCC3)nc2c1,?,2%,21µM*,-11%,18µM*
O=S(=O)(c1c(Cl)cc(Br)cc1Cl)N1CCN(C(=S)NC2CC2)CC1,-2%,3%,12µM*,2%,-20%
COc1cccc(C(=O)Oc2c(Br)cc(Br)cc2/C=N/NC(=O)c2cc(C)[nH]n2)c1,?,-1%,?,18µM*,-17%
Cn1c(NCc2ccco2)nc2c1c(=O)n(Cc1ccc(Cl)cc1Cl)c(=O)n2C,-1%,2%,18µM*,7%,-13%
O=C(Nc1ccc(C(=O)N2CCCCC2)cc1)[C@H]1O[C@@H](n2ccc(=O)[nH]c2=O)[C@H](O)[C@@H]1O,.,0%,.,.,.
COc1ccccc1N1CCN(S(=O)(=O)c2c(C(=O)N3CCOCC3)c(C)n(C)c2C)CC1,5%,0%,8%,10%,9%
O=C(CSc1ccc(-c2cccnc2)nn1)Nc1ccc(Br)cc1,-5%,3%,7.3µM*,2%,-14%
CCOC(=O)c1ccccc1NC(=O)CN(c1cccc(C)c1C)S(=O)(=O)c1ccccc1,.,0%,-20%,.,-2%
CCCN(CC(=O)NC(=O)NCc1ccccc1)CC(=O)Nc1ccc(F)c(F)c1F,.,0%,.,.,.
Brc1ccc(N/N=C(/N=Nc2nn[nH]n2)c2ccccc2)cc1,-1%,-1%,10µM*,13%,?
COc1cc2nc(NCc3ccc(C)cc3)n3nc(-c4ccccc4)nc3c2cc1OC,.,1%,10%,.,-1%
CN(c1ccccc1)S(=O)(=O)c1cccc(NC(=O)c2ccc(=O)[nH]n2)c1,?,0%,?,1%,-6%
Cc1cc(NC(=O)CN2C(=O)/C(=C/c3ccc(C(C)C)cc3)SC2=S)no1,.,-1%,.,.,.
CC(C)(C)c1ccc(C(=O)N2CCN(CCNC(=O)C(=O)NCc3ccc(Cl)cc3)CC2)cc1,-3%,0%,21µM*,1%,?
O=C(NC(NNc1ccc([N+](=O)[O-])cc1)(C(F)(F)F)C(F)(F)F)c1ccccc1Cl,2%,8%,-20%,-9%,?
COc1cccc(N2CCN(c3ncnc4c3[nH]c3ccc(F)cc34)CC2C)c1 (centres undefined),-3%,-4%,6.5µM*,-5%,18µM*
